Experimental findings from PubChem BioAssay (NCATS) are described below.

Unmarked numbers belong to inactive results. Inconclusive results are not listed. The source made the active and inactive calls. Unless noted, calls follow the shape of the dose curve; as a rule, active = well fitted curve in the direction sought with a large enough effect; inconclusive = small, poorly fitted or top-dose-only effect, or another doubt; inactive = no such curve, though single readings can be large; an effect the other way counts as inactive or inconclusive.

In test [1] the target is Lysosomal acid glucosylceramidase (Homo sapiens) (UniProt P04062). Description: Glucocerebrosidase-p2 (AID 348; in the data active = potency below about 10 µM; also: potency is read from the fitted curve at half-maximal effect). The following applies: purified GBA, blue fluorogenic substrate, 40 min. The method, boiled down:
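Compounds titrated from 0.6 nM upwards against 0.2 nM enzyme in pH 5.9 citric acid/KH2PO4, taurocholate, tween-20; blue fluorogenic substrate 80 uM, 40 min room temperature, stopped and read Ex 365/Em 440 for AC50.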

The target in test [2] is Cytochrome P450 1A2 (Homo sapiens) (UniProt P05177). Nature of the test: p450-cyp1a2 (AID 410; calls by dose curve; also: potency is read from the fitted curve at half-maximal effect). To be noted: recombinant CYP1A2, luciferin-ME demethylation, luminescence; series mostly up to 57 µM. The method, boiled down: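 20nM CYP1A2 with 100uM Luciferin-ME (at Km) in 100mM KPO4; compound preincubated 10 min, NADPH regeneration added, 60 min at room temperature. Luciferin quantified by luminescence after detection reagent; normalized to 57 uM furafylline.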
Sequence of Cytochrome P450 1A2 (Homo sapiens) (P05177 whole entry, looked up): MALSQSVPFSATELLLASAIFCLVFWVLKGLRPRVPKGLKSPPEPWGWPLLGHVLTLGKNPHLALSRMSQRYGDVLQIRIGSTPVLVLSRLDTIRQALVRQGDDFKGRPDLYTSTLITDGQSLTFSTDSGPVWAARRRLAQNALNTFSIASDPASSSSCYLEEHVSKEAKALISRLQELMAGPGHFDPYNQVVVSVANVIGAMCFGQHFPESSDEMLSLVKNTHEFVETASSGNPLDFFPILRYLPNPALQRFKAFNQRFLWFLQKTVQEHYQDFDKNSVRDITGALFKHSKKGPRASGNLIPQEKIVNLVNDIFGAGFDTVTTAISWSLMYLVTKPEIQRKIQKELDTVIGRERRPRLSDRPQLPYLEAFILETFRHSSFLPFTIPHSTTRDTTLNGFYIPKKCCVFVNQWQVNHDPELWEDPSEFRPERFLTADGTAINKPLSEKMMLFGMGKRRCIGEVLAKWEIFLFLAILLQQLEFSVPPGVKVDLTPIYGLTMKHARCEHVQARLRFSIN

The nature of test [3]: NFAT Signaling Pathway (AID 444; active = well fitted curve in either direction with a large enough effect, not every such curve was filed as active;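 also: carbachol stimulus at about its EC50 of 1 µM final; % is scaled to controls: 0 for no effect and ±100 for the full control effect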). The following applies: Jurkat NFAT-bla M1, carbachol, beta-lactamase ratio, 5 h; at 7.69 µM (top of the series) unless noted. In a few lines:
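Read-out: CCF4 FRET ratio (460 nm/530 nm) after 1 h RT dye loading, used for %activity and AC50 from titration series. Cells: Jurkat NFAT-β-lactamase/M1 line, treated with compound plus 1 uM carbachol for 5 h, 37 °C.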

Test [4] concerns the target Glucocorticoid receptor (Homo sapiens) (UniProt P04150). Description: GR-GFP Redistribution (AID 450;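 active = compounds whose dose series gives a full or clear partial fitted curve of increased nuclear translocation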; also: potency is read from the fitted curve at half-maximal effect). The following applies: U2OS GR-GFP nuclear translocation, laser cytometry, 2 h.
The target is the same in test [5]. Nature of the test: GR-EFC Redistribution (AID 451; calls by dose curve; also: potency is read from the fitted curve at half-maximal effect). The following applies: CHO-K1 GR-EFC translocation, beta-gal luminescence, 2 h. The method, boiled down:
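Translocation of GR-ED fusion to nuclear EA restores b-gal, read by luminescence after 1 h room-temperature detection. Engineered CHO-K1 biosensor cells, 1,000/well, exposed 2 h at 37 C to titrations up to 46 uM final.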

Test [6] has as its target Cytochrome P450 2C9 (Homo sapiens) (UniProt P11712). Nature of the test: qHTS Assay for Inhibitors and Substrates of Cytochrome P450 2C9 (AID 883). Also: potency is read from the fitted curve at half-maximal effect; nearly all actives have a fitted effect of over 60% in size. The following applies: recombinant CYP2C9, luciferin-H luminescence, 60 min; series mostly up to 57.1 µM. The method, boiled down: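 Turnover of Luciferin-H (100uM, KM) by 10nM human CYP2C9 was measured over 60 min at 37C with NADPH regeneration; inhibitors and some substrates reduce luminescence. Data normalized to sulphaphenazole 57uM.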
A general note: qHTS replaces the single test concentration by a dilution series.

Test [7] addresses Cytochrome P450 3A4 (Homo sapiens) (UniProt P08684). Description: qHTS Assay for Inhibitors and Substrates of Cytochrome P450 3A4 (AID 884). Also: potency is read from the fitted curve at half-maximal effect; nearly all actives have a fitted effect of over 50% in size. The following applies: recombinant CYP3A4, Luciferin-PPXE luminescence; series mostly up to 57.1 µM. The method, boiled down: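 20 nM human CYP3A4 with 25 uM Luciferin-PPXE (at KM) in 200 mM KPO4, preincubated 10 min with compound; NADPH regeneration started a 60 min RT reaction. Luciferin detected by luminescence, normalized to 57 uM ketoconazole as full inhibition.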

The target is the same in test [8]. Nature of the test: qHTS Assay for Activators of Cytochrome P450 3A4 (AID 885). Also: nearly all actives have a fitted effect of over 65% in size. The following applies: recombinant CYP3A4, Luciferin-PPXE luminescence, 60 min; series mostly up to 57.1 µM. In a few lines:
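20nM CYP3A4 + 25uM Luciferin-PPXE (=KM), 200mM KPO4; cpd 10 min RT; NADPH regen, 60 min RT; stop w/ detection buffer, 20 min; luminescence. Normalized to 57 uM ketoconazole.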

For test [9], the target named is Dual specificity protein kinase CLK4 (Homo sapiens) (UniProt Q9HAZ1). Nature of the test: qHTS Assay for Inhibitors of CDC-like Kinase 4 (Kinase-Glo Assay) (AID 1770). Also: nearly all actives have a fitted effect of over 65% in size. Also: potency is read from the fitted curve at half-maximal effect. To be noted: recombinant Clk4, Kinase-Glo ATP depletion luminescence; series mostly up to 66.7 µM. The method, boiled down: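 Recombinant human Clk4 (25 nM) phosphorylated RS repeat peptide (100 uM) with 1 uM ATP in Tris pH 7.5/MgCl2/EGTA/DTT/Triton buffer for 4.5 h at room temperature. Residual ATP was quantified by Kinase-Glo luciferase luminescence.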
Sequence of Dual specificity protein kinase CLK4 (Homo sapiens) (Q9HAZ1 whole entry, looked up): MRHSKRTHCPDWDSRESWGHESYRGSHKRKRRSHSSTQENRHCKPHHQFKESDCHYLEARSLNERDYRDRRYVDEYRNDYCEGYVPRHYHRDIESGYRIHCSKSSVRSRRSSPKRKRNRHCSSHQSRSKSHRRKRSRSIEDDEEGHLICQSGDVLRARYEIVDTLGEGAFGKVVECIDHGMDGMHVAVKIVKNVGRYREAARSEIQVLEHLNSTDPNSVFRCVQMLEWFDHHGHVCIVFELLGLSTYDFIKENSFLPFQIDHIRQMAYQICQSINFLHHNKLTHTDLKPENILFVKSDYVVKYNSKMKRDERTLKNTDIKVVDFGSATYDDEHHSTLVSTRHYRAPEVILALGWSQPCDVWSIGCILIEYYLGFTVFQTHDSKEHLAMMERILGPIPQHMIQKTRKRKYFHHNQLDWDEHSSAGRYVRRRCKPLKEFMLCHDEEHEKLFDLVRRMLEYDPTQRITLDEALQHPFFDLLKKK

For test [10] the target is unchanged. Description: qHTS Assay for Inhibitors of CDC-like Kinase 4 (ADP-Glo Assay) (AID 1771). Also: nearly all actives have a fitted effect of over 70% in size. Also: potency is read from the fitted curve at half-maximal effect. The following applies: recombinant CLK4, ADP-Glo luminescence; series mostly up to 80 µM. In a few lines:
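25 nM Clk4 with 100 uM RS repeat peptide and 1 uM ATP (final) in buffer with 2 mM MgCl2, 0.5 mM EGTA, 2.5 mM DTT, 0.01% Triton X-100; 1 h at room temperature; ADP-Glo luminescence for ADP formed.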

For test [11] the target is unchanged. Nature of the test: qHTS Assay for Inhibitors of CDC-like Kinase 4 (ADP-FP Assay) (AID 1795). Also: nearly all actives have a fitted effect of over 60% in size. Also: potency is read from the fitted curve at half-maximal effect. To be noted: Transcreener ADP fluorescence polarization; series mostly up to 50 µM. The method, boiled down: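 Recombinant human Clk4 (6.25 nM) phosphorylated RS repeat peptide (100 uM) with 1 uM ATP in Tris pH 7.5/MgCl2/EGTA/DTT/Triton buffer for one hour. ADP was quantified by Transcreener competitive fluorescence polarization against an ADP calibration curve.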

For test [12], the target named is Ubiquitin carboxyl-terminal hydrolase 1 (Homo sapiens) (UniProt O94782). Nature of the test: Inhibitors of USP1/UAF1: Pilot qHTS (AID 504865).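 Also: rhodamine fluorescence freed from ubiquitin-rhodamine substrate followed over time; top concentration of the series differs between compounds; % is scaled to controls: 0 for no effect and ±100 for the full control effect; nearly all actives have a fitted effect of over 35% in size.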 To be noted: purified USP1/UAF1, Ub-rhodamine cleavage fluorescence; series mostly up to 54.9 µM. The method, boiled down:
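USP1/UAF1 complex (1nM) preincubated with compound 15 min at room temperature, then Ub-Rho substrate (150nM final) added. Fluorescence read kinetically at 480/540 nm, 6 reads every 60 seconds. Buffer: 50mM HEPES pH 7.8, 0.5mM EDTA, 0.1 mg/ml BSA, 1mM TCEP, 0.01% Tween-20.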

The nature of test [13]: Primary qHTS for small molecule stabilizers of the endoplasmic reticulum resident proteome: Secreted ER Calcium Modulated Protein (SERCaMP) assay (AID 1508630). Also: % is scaled to controls: 0 for no effect and ±100 for the full control effect. The following applies: SH-SY5Y GLuc-SERCaMP (Gaussia luciferase released on ER calcium loss) secretion, thapsigargin, luminescence; series mostly up to 38.4 µM. In a few lines:
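GLuc-SERCaMP-expressing SH-SY5Y cells, pretreated 16 h with compound, are challenged with thapsigargin to empty ER calcium stores; after 4 h, coelenterazine is added directly to the medium and luminescence is imaged.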

Test [14] in a line: AP1 Signaling Pathway (AID 357; active = well fitted curve in either direction with a large enough effect, not every such curve was filed as active;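 also: ME-180 reporter cells stimulated with EGF at its EC50 level; % is scaled to controls: 0 for no effect and ±100 for the full control effect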). The following applies: ME-180 AP-1-bla reporter, EGF-induced, beta-lactamase ratio, 5 h; at 7.69 µM (top of the series) unless noted. In a few lines: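 Beta-lactamase reporter under AP-1 response element, ME-180 background. Stimulus: EC50 EGF. Compound exposure 5 h, 37 °C. Detection: CCF4, 2.5 h RT, 460/530 nm. Values: AC50 from titration.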

Test [15] is described as follows: Stat Signaling Pathway (AID 446; active = well fitted curve in either direction with a large enough effect, not every such curve was filed as active;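 also: ME-180 cervical cancer cells given 40 pM IL-6 alongside compound; SIE-controlled beta-lactamase reporter measured as 460/530 nm FRET emission ratio; % is scaled to controls: 0 for no effect and ±100 for the full control effect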). To be noted: ME-180 (cervical carcinoma) SIE beta-lactamase reporter, IL-6 stimulated, 5 h; at 7.69 µM (top of the series) unless noted. In a few lines:
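ME-180 SIE-bla cells; overnight plating; cpd + IL-6 40 pM, 5 h, 37 C; LiveBLAzer 2.5 h RT; 460/530 nm emission ratio. Normalized to 300 pM IL-6 and 125 nM JAK inhibitor controls.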

Test [16] addresses Mitogen-activated protein kinase 10 (Mus musculus) (UniProt Q61831). Nature of the test: JNK3 AlphaScreen Assay (AID 530; active = well fitted curve in either direction with a large enough effect, not every such curve was filed as active). To be noted: JNK3 lysate, c-Jun phosphorylation; series mostly up to 57.1 µM. In a few lines: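 Compound titrations were preincubated 15 minutes at room temperature with substrate, antibody and pre-activated JNK3-containing HepG2 lysate. Reactions were started with 10 uM ATP and stopped with EDTA-containing bead buffer for AlphaScreen detection.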
For orientation: Bead proximity is the source of the signal in Alpha formats.

In test [17] the target is 3',5'-cyclic-AMP phosphodiesterase 4B (Homo sapiens) (UniProt Q07343). Nature of the test: qHTS Assay for Inhibitors of PDE-IV (AID 607; active = well fitted activation curve with a large enough effect in the main read-out, with a control signal flat, not every such curve was filed as active; also: % of control where 0% means no effect). The following applies: HEK293 ACTOne CNG channel cells, membrane potential fluorescence; series mostly up to 22.9 µM. In a few lines: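 ACTOne HEK293 cells carry a modified cAMP-gated CNG channel and express endogenous PDE4; plated 1000 cells/well, compounds up to 22.9 uM final. Membrane-potential dye fluorescence (ex 535/em 590) was read; parental cells received 10 uM forskolin + 100 uM RO 20-1724.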
Sequence of 3',5'-cyclic-AMP phosphodiesterase 4B (Homo sapiens) (Q07343 whole entry, looked up): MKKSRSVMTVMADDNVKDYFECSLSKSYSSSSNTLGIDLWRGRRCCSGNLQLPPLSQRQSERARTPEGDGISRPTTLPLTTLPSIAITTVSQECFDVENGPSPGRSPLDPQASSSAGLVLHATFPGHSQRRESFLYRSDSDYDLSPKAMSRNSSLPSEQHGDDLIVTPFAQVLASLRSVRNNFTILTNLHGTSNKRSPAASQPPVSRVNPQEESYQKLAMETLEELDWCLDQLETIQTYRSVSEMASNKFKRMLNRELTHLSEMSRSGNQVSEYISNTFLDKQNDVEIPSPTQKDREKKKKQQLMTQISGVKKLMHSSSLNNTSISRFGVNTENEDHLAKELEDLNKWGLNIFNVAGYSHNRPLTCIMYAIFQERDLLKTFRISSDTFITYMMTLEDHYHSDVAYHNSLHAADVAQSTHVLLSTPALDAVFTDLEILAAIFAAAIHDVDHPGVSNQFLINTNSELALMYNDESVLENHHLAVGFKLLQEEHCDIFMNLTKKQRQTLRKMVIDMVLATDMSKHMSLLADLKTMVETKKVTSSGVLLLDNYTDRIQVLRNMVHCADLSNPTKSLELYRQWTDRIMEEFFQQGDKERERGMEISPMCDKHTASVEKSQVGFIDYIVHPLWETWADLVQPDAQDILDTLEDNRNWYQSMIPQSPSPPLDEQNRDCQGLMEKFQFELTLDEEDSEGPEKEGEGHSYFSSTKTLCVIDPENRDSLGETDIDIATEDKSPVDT

Test [18] has as its target Cytochrome P450 2C19 (Homo sapiens) (UniProt P33261). Nature of the test: qHTS Assay for Inhibitors and Substrates of Cytochrome P450 2C19 (AID 899). Also: potency is read from the fitted curve at half-maximal effect; nearly all actives have a fitted effect of over 60% in size. To be noted: recombinant CYP2C19, luciferin-H EGE luminescence; series mostly up to 57.1 µM. The method, boiled down: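 Reactions contain 5nM enzyme, 10uM Luciferin-H EGE (KM) and 50mM KPO4; compound preincubates 10 min at 37C, NADPH regeneration starts turnover for 60 min. Luminescence after detection reagent gives activity.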

Sequence of Lysosomal acid glucosylceramidase (Homo sapiens) (P04062 whole entry, looked up): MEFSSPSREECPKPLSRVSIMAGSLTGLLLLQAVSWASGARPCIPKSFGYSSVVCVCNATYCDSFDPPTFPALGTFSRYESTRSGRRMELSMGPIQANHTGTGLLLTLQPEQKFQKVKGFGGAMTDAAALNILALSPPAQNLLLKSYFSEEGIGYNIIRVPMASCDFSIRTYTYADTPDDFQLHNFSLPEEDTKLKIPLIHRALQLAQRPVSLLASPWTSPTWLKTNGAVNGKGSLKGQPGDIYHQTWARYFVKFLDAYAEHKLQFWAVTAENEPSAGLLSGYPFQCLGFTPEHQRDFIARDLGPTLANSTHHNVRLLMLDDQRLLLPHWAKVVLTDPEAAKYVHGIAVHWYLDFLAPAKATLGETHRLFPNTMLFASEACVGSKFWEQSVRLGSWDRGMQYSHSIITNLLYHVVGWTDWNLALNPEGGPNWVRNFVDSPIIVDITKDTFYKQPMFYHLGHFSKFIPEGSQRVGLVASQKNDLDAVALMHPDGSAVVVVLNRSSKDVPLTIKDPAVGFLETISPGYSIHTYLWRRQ
Sequence of Glucocorticoid receptor (Homo sapiens) (P04150 whole entry, looked up): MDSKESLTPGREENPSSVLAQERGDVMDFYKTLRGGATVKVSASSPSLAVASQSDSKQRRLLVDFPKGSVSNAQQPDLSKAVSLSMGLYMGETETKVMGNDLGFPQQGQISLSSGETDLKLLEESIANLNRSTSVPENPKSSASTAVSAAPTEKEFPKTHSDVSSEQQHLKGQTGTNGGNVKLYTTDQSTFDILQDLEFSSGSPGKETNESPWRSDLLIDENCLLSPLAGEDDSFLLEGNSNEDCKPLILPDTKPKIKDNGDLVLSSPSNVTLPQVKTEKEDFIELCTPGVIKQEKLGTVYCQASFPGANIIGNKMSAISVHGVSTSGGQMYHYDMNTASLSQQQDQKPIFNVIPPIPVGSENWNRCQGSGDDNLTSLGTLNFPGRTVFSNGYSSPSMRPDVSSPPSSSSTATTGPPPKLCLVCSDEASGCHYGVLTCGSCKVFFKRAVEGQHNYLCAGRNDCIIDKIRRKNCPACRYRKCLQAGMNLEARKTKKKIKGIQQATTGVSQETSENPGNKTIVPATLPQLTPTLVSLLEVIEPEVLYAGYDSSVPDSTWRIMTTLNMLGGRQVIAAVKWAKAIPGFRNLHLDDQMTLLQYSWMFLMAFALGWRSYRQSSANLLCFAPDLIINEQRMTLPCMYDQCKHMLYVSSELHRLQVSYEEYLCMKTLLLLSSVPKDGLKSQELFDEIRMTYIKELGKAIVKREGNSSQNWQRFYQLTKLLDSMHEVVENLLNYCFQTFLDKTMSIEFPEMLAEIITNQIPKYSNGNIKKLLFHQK
Sequence of Ubiquitin carboxyl-terminal hydrolase 1 (Homo sapiens) (O94782 whole entry, looked up): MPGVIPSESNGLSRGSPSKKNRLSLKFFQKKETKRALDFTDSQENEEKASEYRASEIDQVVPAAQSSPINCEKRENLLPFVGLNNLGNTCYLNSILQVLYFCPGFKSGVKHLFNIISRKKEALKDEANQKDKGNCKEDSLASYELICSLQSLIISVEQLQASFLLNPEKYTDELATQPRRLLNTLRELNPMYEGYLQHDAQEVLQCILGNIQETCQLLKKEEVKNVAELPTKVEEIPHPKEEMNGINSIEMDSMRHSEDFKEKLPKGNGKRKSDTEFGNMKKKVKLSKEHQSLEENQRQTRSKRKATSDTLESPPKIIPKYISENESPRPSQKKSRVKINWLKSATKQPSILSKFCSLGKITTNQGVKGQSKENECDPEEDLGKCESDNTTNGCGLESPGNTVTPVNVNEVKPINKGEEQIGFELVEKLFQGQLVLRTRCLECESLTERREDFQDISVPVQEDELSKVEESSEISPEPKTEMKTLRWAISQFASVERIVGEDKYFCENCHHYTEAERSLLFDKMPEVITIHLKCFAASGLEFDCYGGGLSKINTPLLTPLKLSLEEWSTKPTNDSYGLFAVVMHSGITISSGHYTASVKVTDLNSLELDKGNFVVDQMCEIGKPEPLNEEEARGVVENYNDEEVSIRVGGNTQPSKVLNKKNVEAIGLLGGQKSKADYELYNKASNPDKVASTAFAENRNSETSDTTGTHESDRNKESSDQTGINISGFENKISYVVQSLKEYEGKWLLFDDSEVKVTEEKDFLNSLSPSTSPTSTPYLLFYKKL
Sequence of Cytochrome P450 3A4 (Homo sapiens) (P08684 whole entry, looked up): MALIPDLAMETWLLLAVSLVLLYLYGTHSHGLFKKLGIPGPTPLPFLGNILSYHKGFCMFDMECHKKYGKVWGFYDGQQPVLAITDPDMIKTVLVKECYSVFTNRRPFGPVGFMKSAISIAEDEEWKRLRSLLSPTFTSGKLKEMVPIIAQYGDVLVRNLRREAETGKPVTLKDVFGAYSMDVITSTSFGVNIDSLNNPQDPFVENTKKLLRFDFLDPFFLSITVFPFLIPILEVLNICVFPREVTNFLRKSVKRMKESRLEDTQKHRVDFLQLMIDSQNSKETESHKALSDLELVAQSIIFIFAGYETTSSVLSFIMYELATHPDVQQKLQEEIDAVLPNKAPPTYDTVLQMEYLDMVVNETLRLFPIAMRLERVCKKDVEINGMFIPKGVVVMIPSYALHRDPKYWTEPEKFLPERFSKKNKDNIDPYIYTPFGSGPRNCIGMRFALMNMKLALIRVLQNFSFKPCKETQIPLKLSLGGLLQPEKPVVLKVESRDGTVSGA
Sequence of Cytochrome P450 2C9 (Homo sapiens) (P11712 whole entry, looked up): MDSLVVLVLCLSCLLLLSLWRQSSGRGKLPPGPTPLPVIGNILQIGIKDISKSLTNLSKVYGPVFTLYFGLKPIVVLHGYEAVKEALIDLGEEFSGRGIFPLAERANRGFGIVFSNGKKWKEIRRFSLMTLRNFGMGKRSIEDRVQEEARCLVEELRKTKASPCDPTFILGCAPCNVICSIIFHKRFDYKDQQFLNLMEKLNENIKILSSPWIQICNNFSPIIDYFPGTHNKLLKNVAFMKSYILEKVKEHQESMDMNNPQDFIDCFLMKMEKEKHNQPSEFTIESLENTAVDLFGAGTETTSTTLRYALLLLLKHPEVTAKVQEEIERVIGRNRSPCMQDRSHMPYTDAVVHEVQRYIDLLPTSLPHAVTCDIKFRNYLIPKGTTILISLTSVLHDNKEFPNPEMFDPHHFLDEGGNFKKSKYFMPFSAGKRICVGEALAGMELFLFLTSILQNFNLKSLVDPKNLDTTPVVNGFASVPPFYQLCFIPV

Consider `COc1cccc(Cn2c(=O)c(-c3cccs3)nc3cnc(OC)nc32)c1`, for which the Potency is more than 11.4 µM in test [1]; 3160 nM (active) in test [2]; more than 9.22 µM in test [4]; more than 46 µM in test [5]; 3.16 µM (active) in [6]; 3.98 µM (active) in test [7]. The activity change, negative = inhibition in [3] was 25.8%. Further, the Potency entry in test [8], in test [9], in [10], in [11] and in test [12] was “inactive” each time. Moreover, the outcome in test [13] was inactive.

`COc1ccc(-c2nc3cnc(N(C)C)nc3n(C3CC3)c2=O)cc1`: the results for the Potency in test [1], in [4] and in [5] were more than 11.4 µM, more than 9.22 µM and more than 46 µM, respectively. Moreover, the activity change, negative = inhibition in [14] is -0.159%. The activity, negative = inhibition in [15] is 24.2%. The Potency result in test [16], in test [17], in test [9], in test [10], in test [11] and in [12] was “inactive” each time. For the same molecule, in test [13], the outcome was inactive.

In the case of `c1cncc(-c2cncnc2NCc2cccs2)c1`, the Potency was more than 11.4 µM in test [1]; 316 nM (active) in test [2]; more than 46 µM in test [4]; more than 46 µM in test [5]; 2 µM (active) in test [7]. Besides, the activity change, negative = inhibition in test [3] was 23.6%. The activity, negative = inhibition in test [15] is -4.79%. In addition, the Potency entry in test [16], in test [17], in [8], in test [9], in [10] and in test [11] was “inactive” throughout. Also, the Potency entry in test [12] was “inactive”. Besides, in [13], the result was inactive.

In the case of `COc1cccc(-c2ccc3ncnc(NC4CC4)c3c2)c1`, the Potency was more than 11.4 µM in test [1]; 200 nM (active) in test [2]; more than 46 µM in test [5]; 2 µM (active) in test [7]; 1.26 µM (active) in test [18]; 447 nM (active) in test [9]. The Potency in [10] is 316 nM (active); in [11], 126 nM (active). The activity change, negative = inhibition in test [3] is 2.56%. Besides, the Potency result in test [16], in test [8] and in test [12] was “inactive” throughout. The outcome in test [13] was inactive.
